According to PubChem BioAssay (NCI):
This is part of a sample that, as a whole, favours compounds with a hit. Of some 83,000 tested, about 20% had one in any assay.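 Cells were grown in 96-well plates and exposed to the test compound at a single concentration for 48 hours; results are reported as percent growth, with values below 10 considered active.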 Values without a mark were called inactive. Calls of active or inactive are those of the source.

How the values were obtained:
Assay in all cases: NCI-60 one-dose screen, 48 h (100 = growth as untreated, 0 = no growth, -100 = all killed)
Conditions in all cases: 10 µM
SR leukemia = test system: SR leukemia
OVCAR-5 ovarian = test system: OVCAR-5 ovarian
OVCAR-4 ovarian = test system: OVCAR-4 ovarian
SK-OV-3 ovarian = test system: SK-OV-3 ovarian
IGROV1 ovarian = test system: IGROV1 ovarian
OVCAR-3 ovarian = test system: OVCAR-3 ovarian
NCI/ADR-RES ovarian = test system: NCI/ADR-RES ovarian
RPMI-8226 leukemia = test system: RPMI-8226 leukemia
OVCAR-8 ovarian = test system: OVCAR-8 ovarian
HS 578T breast = test system: HS 578T breast

Row | SMILES | growth (SR leukemia) [%] | growth (OVCAR-5 ovarian) | growth (OVCAR-4 ovarian) | growth (SK-OV-3 ovarian) | growth (IGROV1 ovarian) | growth (OVCAR-3 ovarian) | growth (NCI/ADR-RES ovarian) | growth (RPMI-8226 leukemia) | growth (OVCAR-8 ovarian) | growth (HS 578T breast)
1 | CC[C@@H](C(=O)[C@H](C)[C@H](O)[C@@H](C)[C@H]1O[C@H]([C@@H](CC)C(=O)N(CC)CC)CC[C@H]1C)C1O[C@]2(C=C[C@@H](O)[C@]3(CC[C@@](C)([C@H]4CC[C@](O)(CC)[C@H](C)O4)O3)O2)[C@H](C)C[C@@H]1C (stereo not given in full) | 55.5 | 32% | 28.2% | 20.8% | 19.8% | 14.3% | 5.44% (active) |  |  | 
2 | OC[C@H]1OC([S-])[C@H](O)[C@@H](O)[C@@H]1O.[Au+] (stereo not given in full) |  | 129% | 96.9% | 120% | 119% | 128% | 101% | 80.6% | 104% | 73.3%
3 | C[C@@H](C[C@H](CCO)c1ccccc1)c1ccc2ccccc2c1 |  | -69% (active) | -81% (active) | 23.8% | -54.5% (active) | -88% (active) | -60.5% (active) | -18.8% (active) | -39% (active) | -9.29% (active)
4 | CN(C)CCOc1cccc(-c2nc3sccn3c2-c2ccnc(S(C)(=O)=O)n2)c1 |  | 97.3% | 75.8% | 96.5% | 94.3% | 93.6% | 101% | 94.7% | 100% | 86.4%
5 | NS(=O)(=O)c1ccc(N2N=C(c3ccccc3)CCC2=O)cc1 |  | 112% | 95.8% | 113% | 105% | 158% | 98% | 94.5% | 98% | 113%
6 | O=C(O)Cc1ccc(O)c(O)c1 |  | 96.2% | 109% | 99.3% |  | 108% | 111% | 92.4% | 104% | 90%
7 | O=S(=O)(Oc1ccc(-c2ccc3sccc3c2)cc1)c1ccccc1 |  | 97.3% | 103% | 107% | 107% | 110% | 103% | 107% | 106% | 108%
8 | CC(C)N(CCOc1cccc(-c2nc3sccn3c2-c2ccnc(S(C)(=O)=O)n2)c1)C(C)C |  | 115% | 64.5% | 85.7% | 94.7% | 90.6% | 89.5% | 37.7% | 79.2% | 95.8%
9 | CCCCN1C(=O)CC(SC2CC(=O)N(CCCC)C2=O)C1=O (stereo not given) |  | 108% | 109% | 111% |  | 106% | 111% | 100% | 108% | 103%
10 | Cc1cc(C)nc(NS(=O)(=O)c2ccc(Nc3nc4nc(NCc5ccccc5)nc(-c5ccc(O)cc5)c4c(=O)[nH]3)cc2)n1 |  | 45.2% | 18.3% | 35.2% |  | 34.2% | 20.3% | 18.1% | 49.5% | 35.6%
11 | CC(CN(C)C)Oc1ccc(OC(C)CN(C)C)c2c1C(=O)c1ccccc1C2=O (stereo not given) |  | 63.6% | 72% | 45.1% | 37.3% | 55% | 94.5% | 41.4% | 30.1% | 70%
12 | COc1ccc(-c2nn(-c3cccc(Cl)c3)cc2-c2c(C#N)c(N)n(N)c(=O)c2C#N)cc1 |  | 84.4% | 89.3% | 95% |  | 72.4% | 90.4% |  | 73.3% | 58.2%
13 | O=C1OC(C(Cl)(Cl)Cl)OC1C(Cl)(Cl)Cl (stereo not given) |  | 105% | 113% |  |  |  | 108% | 104% | 104% | 117%
14 | Cc1nn(-c2ccccc2)c2nc(Cl)c(C=O)c(-c3ccccc3)c12 |  | 99.8% | 102% | 116% |  | 106% | 82.8% |  | 99.9% | 112%
15 | Cc1cn(-c2cc(F)cc(NC(=O)c3ccc(C)c(Nc4nccc(-c5cccnc5)n4)c3)c2)cn1 |  | 45.2% | -41.7% (active) | 2.64% (active) |  | -30.9% (active) | 59.9% |  | 31.6% | 38.5%
16 | COc1ccc(C(=O)CC(CC(=O)c2ccc(OC)cc2)c2c(C)nn(-c3ccccc3)c2Cl)cc1 |  | 91.8% | 101% | 109% | 104% | 115% | 95.5% |  |  | 94.4%
17 | CC1(C)N=C(N)N=C(N)N1c1cccc(C#N)c1 |  | 51% | 97.3% | 82.9% | 42.6% | 60.7% | 75% |  | 33.8% | 88.2%
18 | COc1ccc(-c2nn(-c3cccc(Cl)c3)cc2/C=C2\NC(=S)N(c3ccc(Cl)cc3)C2=O)cc1 |  | 53.7% | -62.1% (active) | -47.8% (active) | -16.2% (active) | 0.69% (active) | 7.34% (active) |  | 21.9% | 
19 | CC1=CC2C(C(O)CC3(C)C2CC(C)C32OCOC23COCO3)C2(C)C/C(=C/O)C(=O)C=C12 (stereo not given) |  | 63.2% | 35.8% | 48.5% | 70.9% | 10.8% | 17.3% |  | 43.8% | 83.4%
20 | Cc1c2c[n+](C(C)C)ccc2c(C)c2c1[nH]c1ccccc12 |  | 55.7% | 13.8% | -1.05% (active) | 41.2% | 9.41% (active) | 97.9% |  | 15.9% | 22.8%
21 | Nc1c(Br)cc(Br)c2c1[nH]c(=O)c1ccccc12 |  | 72.8% |  | 16.1% | 58.4% | 68.7% | 44.3% | 96.2% | 37.2% | 30.5%
22 | CCOC(=O)Cn1c(=O)c2sc3ncccc3c2n2nnc(-c3ccccc3)c12 |  | 105% | 101% | 94% |  | 120% | 105% | 94.7% | 102% | 112%
23 | O=C1c2ccccc2-c2c1c1cccnc1c(=O)n2C[C@H](O)CO |  | 104% | 92.5% | 60.3% | 50.4% | 79.6% | 88.1% |  | 58.7% | 85.1%
24 | CCOc1ccccc1/C=N\N=C(\N)N/N=C/c1ccccc1OCC |  | 93.4% | 71.8% | 10.3% |  | 7.41% (active) | 3.57% (active) | 27.1% | 39.1% | 
25 | Cc1c(C(N)=O)sc2c1c(=O)n(Cc1ccccc1)c1nnc(-c3ccc(Br)cc3)n21 |  | 48.6% | 40.2% | 33.2% |  |  | 6.12% (active) | 12.1% | 0.274% (active) | 73.6%
26 | Cc1ccc(NC(=S)NNC(=S)Nc2ccc(C)cc2)cc1 |  | 89.1% | 106% | 59.7% |  | 64.5% | 31.7% |  | 76% | 78.4%

Row | SMILES | growth (SR leukemia) [%] | growth (OVCAR-5 ovarian) | growth (OVCAR-4 ovarian) | growth (SK-OV-3 ovarian) | growth (IGROV1 ovarian) | growth (OVCAR-3 ovarian) | growth (NCI/ADR-RES ovarian) | growth (RPMI-8226 leukemia) | growth (OVCAR-8 ovarian) | growth (HS 578T breast)
27 | Fc1ccc(C(c2ccc(F)cc2)C(Cl)Cl)cc1 |  | 105% | 105% | 106% |  | 105% | 107% | 97.3% | 101% | 
28 | O=C(c1ccccc1)N(C(=O)c1ccccc1)N1CCCC1 |  | 99.3% | 106% | 109% |  | 110% | 102% | 103% |  | 105%
29 | Cc1cc(Br)nnc1Br |  | 105% | 113% | 101% |  |  | 120% | 122% | 115% | 110%
30 | Nc1nc(-c2ccc(Cl)cc2)cc(-c2cc3ccccc3oc2=O)n1 |  | 108% | 100% |  | 55.1% | 100% | 108% | 98.6% | 106% | 107%
31 | NC(N)=N/N=C(\N=Nc1ccccc1)c1ccc(Cl)cc1 |  | 24.9% | 51.8% | 55.5% | 46.3% | 12.6% | 8.53% (active) |  | 26.2% | 65.2%
32 | COc1cc2nc(SCC(=O)Nc3cc(OC)c(OC)c(OC)c3)n(Cc3ccccc3)c(=O)c2cc1OC |  | 93.7% | 48.1% | 47.4% | 75.5% | 69.7% |  |  | -4.94% (active) | 24.9%
33 | OCC1OC(n2cnc3c(NCc4ccco4)ncnc32)C(O)C1O (stereo not given) |  | 28.8% | 23% | -2.77% (active) | -3.86% (active) | -41.7% (active) | 12.7% | 50.8% |  | 11.5%
34 | COc1cc2cc(Oc3ccc(NC(=O)c4ccc(Cl)c(C(F)(F)F)c4)cc3)c(C)nc2cc1OC |  | 51.3% | 42.4% | 27.7% | 20.6% |  | 14.1% | 9.15% (active) |  | 41.6%
35 | COc1ccc(C(=O)N2C=Cc3ccccc3C2C#N)cc1 (stereo not given) |  | 102% | 102% | 97.5% | 114% | 105% | 95.6% | 94.9% |  | 96.9%
36 | O=C1NC(=O)c2c(CCCSc3nc4ccccc4c(=O)n3CCc3ccccc3)cccc21 |  | 102% | 60.7% | 86.2% | 97.4% | 115% | 79.8% |  | 83.7% | 74.1%
37 | O=c1c(Br)ccc(Br)cc1Br |  | 4.49% (active) | -92.8% (active) | 112% |  | -94.8% (active) | -15.3% (active) | -51.2% (active) |  | 43.4%
38 | NC(CSC(c1ccccc1)(c1ccccc1)c1cccc2ccccc12)C(=O)O (stereo not given) |  | 101% | 95.4% | 106% | 98.1% | 98.6% | 97.6% | 89.2% |  | 92.5%
39 | OCCn1cccn1 |  | 107% | 117% | 104% |  | 104% | 97.5% | 98.2% | 116% | 111%
40 | CCCCCCCCCCCC[n+]1c(C)cc(N)c2ccccc21 |  | 31.7% | 15.1% | -2.73% (active) |  |  | 53.3% | -28.4% (active) |  | 
41 | Cc1ccc(C(SCC(N)C(=O)O)(c2ccc(C)cc2)c2ccc(C)cc2)cc1 (stereo not given) |  | 38.6% | 47.8% | 26% |  |  | 57.8% | -36.6% (active) | 7.22% (active) | -15.3% (active)
42 | O=C1/C(=C/c2cccc(F)c2)Cc2ccccc21 |  | 120% | 97.5% | 108% | 99.6% | 113% | 102% | 93.3% |  | 181%
43 | CCN1C(=O)CC(SC2CC(=O)N(CC)C2=O)C1=O (stereo not given) |  | 106% | 102% | 103% | 107% | 107% | 98.7% |  | 109% | 101%
44 | CN(C)c1ccc(/C=N/NC(=O)c2cccc3ccccc23)c(Cl)c1 |  | 58.1% | 50.9% | 16.9% | 46.1% | -17.4% (active) | -9.37% (active) | 7.96% (active) |  | 42.2%
45 | Nc1nc(N)c(N)c(Nc2ccc(CCO)cc2)n1 |  | 111% | 112% | 110% |  | 107% | 103% | 95.3% | 105% | 100%
46 | COC1=CC(=O)OC(c2ccc(OC)cc2)C1 (stereo not given) |  | 106% | 106% | 117% |  | 103% | 102% | 111% |  | 111%
47 | O=[N+]([O-])c1ccc(NCSc2ccc(Cl)cc2)cc1 |  | 106% | 117% | 109% |  | 106% | 102% | 91.8% | 97% | 
48 | Nc1cc(-c2ccc(Cl)cc2)nn1-c1nc2ccccc2nc1Cc1ccccc1 |  | 95% |  | 96.7% | 94.9% |  | 87.5% |  |  | 
49 | Cc1cc(SCc2ccccc2)nc(N)n1 |  |  |  | 108% |  | 123% | 105% | 105% | 105% | 111%
50 | COc1ccc2c(c1)C(CC(=O)NN)CCC2 (stereo not given) |  | 100% | 110% | 115% |  | 112% | 108% | 113% | 99.1% | 
51 | COC(=O)CC[C@@H](C)[C@H]1CC[C@H]2[C@@H]3CC[C@@H]4C[C@H](O)CC[C@]4(C)[C@H]3C[C@H](O)[C@]12C |  | 109% | 110% | 111% |  | 102% | 106% | 68.4% | 103% | 114%
